# Reference: the supplement of paper PMC7801607
# Assays:
# CHO = assay: % viability of CHO cells (MTT); higher = less toxic; conditions: 48 h
# How it was run: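 CHO cells seeded at 10^6 cells/well were exposed to compound at 2 or 20 µM for 48 h. Survival, as percent of untreated cells, was measured with the colorimetric tetrazolium (MTT) assay.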
# HepG2-A16-CD81 = assay: % inhibition of HepG2 viability (CellTiter-Glo); higher = more toxic; conditions: 5 µM
# [1] = test system: Plasmodium falciparum NF54 stage IV/V gametocytes; assay: % inhibition of gametocyte viability (PrestoBlue); higher = more inhibition; conditions: 48 h
# How it was run: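 Compound was tested at 1 or 5 µM against Stage IV/V NF54 gametocytes plated at 100 µL/well (2% gametocytaemia, 5% haematocrit). After 48 h of stationary, hypoxic incubation at 37 °C, 10 µL PrestoBlue was added for 2 h before reading 612 nm fluorescence from 70 µL of transferred supernatant. Gametocyte viability inhibition, as a percentage, was scaled against vehicle and kill controls from a single run.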
# [2] = test system: Plasmodium falciparum NF54 asexual blood stage; assay: % inhibition of asexual blood stage proliferation (pLDH); higher = more inhibition; conditions: 72 h
# How it was run: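 In 96-well plates, compound at 2 or 20 µM was added to Plasmodium falciparum NF54 ring-stage cultures (1% haematocrit, 2% parasitaemia). Plates were incubated for 72 h at 37 °C in 4% CO2, 3% O2 and 93% N2, and survival was then read at 620 nm using the parasite lactate dehydrogenase assay. Inhibition of asexual proliferation, expressed as a percentage, was normalised to controls.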
# [3] = test system: Plasmodium falciparum NF54 stage IV/V gametocytes; assay: % inhibition of gametocyte viability (ATP bioluminescence); higher = more inhibition; conditions: 24 h
# How it was run: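 Density gradients were used to enrich stage IV/V NF54 gametocytes, which were then seeded into 96-well plates at 30,000 per well with compound at 1 or 5 µM. The plates were incubated at 37 °C for 24 h, and ATP was measured with the Promega BacTiter Glo bioluminescence system. Percent inhibition of gametocyte viability was normalised to the plate controls from a single run.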
# [4] = test system: Plasmodium falciparum NF54 stage IV/V gametocytes; assay: % inhibition of gametocyte viability (luciferase reporter); higher = more inhibition; conditions: 48 h
# How it was run: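 Percent inhibition was normalised to controls from a single run. Stage IV/V gametocytes of the NF54-Pfs16-GFP-Luc line, at 2% gametocytaemia and 2% haematocrit, were exposed to compound at 1 or 5 µM for 48 h at 37 °C under stationary, hypoxic conditions. Luminescence was then read from 30 µL lysate mixed with 30 µL Promega luciferin substrate on a GloMax-Multi+ reader with 10 s integration.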
# [5] = test system: Plasmodium berghei ANKA liver stage in HepG2-A16-CD81; assay: % inhibition of liver stage parasite viability (luciferase); higher = more inhibition; conditions: 5 µM; 48 h
# Protocol: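 Single-concentration screen of the MMV Pandemic Response Box. P. falciparum NF54 asexual blood stages: pLDH assay, 72 h at 37 °C, 2 and 20 µM, n=2. Stage IV/V gametocytes (NF54): luciferase reporter (NF54-Pfs16-GFP-Luc, 48 h), ATP bioluminescence (24 h) and PrestoBlue (48 h) at 1 and 5 µM, n=1. P. berghei liver stage (luciferase in HepG2-A16-CD81, 48 h post infection) at 5 µM, n=4. All normalised to DMSO and kill controls as % inhibition.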
# 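For % inhibition of HepG2 viability (CellTiter-Glo) in this document: HepG2-A16-CD81 hepatoma cells plated as in the liver-stage assay but without sporozoites, with DMSO wells as negative and 25 µM puromycin as positive control.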
SMILES,% viability of CHO cells (CHO; 2 µM) [%],% viability of CHO cells (CHO; 20 µM) [%],% inhibition of HepG2 viability (HepG2-A16-CD81) [%],% inhibition of gametocyte viability ([1]; 1 µM) [%],% inhibition of gametocyte viability ([1]; 5 µM) [%],% inhibition of asexual blood stage proliferation ([2]; 2 µM) [%],% inhibition of asexual blood stage proliferation ([2]; 20 µM) [%],% inhibition of gametocyte viability ([3]; 1 µM) [%],% inhibition of gametocyte viability ([3]; 5 µM) [%],% inhibition of gametocyte viability ([4]; 1 µM) [%],% inhibition of gametocyte viability ([4]; 5 µM) [%],% inhibition of liver stage parasite viability [5] [%]
COc1ccc(SC(=O)N[C@H](CCC(=O)O)C(=O)O)cc1,114,122,3.46,< 0,58.8,58.1,103,< 0,6.16,23.9,62.8,19.9
COc1ccc(NC(=O)c2cc3ccccn3n2)cc1,112,57,-0.446,< 0,10.6,20.3,87.1,< 0,< 0,< 0,< 0,-110
O=C(Nc1ccc(N2CCN(C(=O)c3ccccc3)CC2)cc1)c1ccc2c(c1)OCO2,114,113,38.8,5.65,< 0,62.9,44.8,0.482,< 0,9.21,< 0,33.5
CC(C)c1ccc(COc2cccc(-c3cc(S(C)=O)c(C#N)c(=O)[nH]3)c2)cc1 (stereo unspecified),91,106,3.83,< 0,28.5,18,56.2,51.9,82.8,< 0,< 0,32.5
Cc1ccc(N2CCC(CCOc3ccc(S(C)(=O)=O)cc3)CC2)nn1,89.6,123,1.45,0.785,< 0,9.69,64.6,1.5,< 0,0.296,< 0,17.8
O=C(CCCC(F)(F)F)N1CCC(c2nc(-c3nccs3)no2)CC1,113,105,8.03,-0.494,2.08,7.54,19.8,0.351,< 0,< 0,8.02,-0.37
Oc1ccc(NCc2ccccc2OCc2ccccc2)cc1,97.9,103,-1.04,< 0,< 0,18.6,95,< 0,< 0,< 0,< 0,
O=[N+]([O-])c1cn2c(n1)OC[C@@H](OCc1ccc(OC(F)(F)F)cc1)C2,92.7,84.4,10.7,< 0,< 0,0.354,10.1,< 0,< 0,< 0,3.32,31.5
C[C@@H](O)[C@H](N)C(=O)NS(=O)(=O)c1cccc(-c2ccc3[nH]ncc3c2)c1,85.2,96,-0.0475,35.8,19.7,-13.1,32,< 0,< 0,< 0,6.84,31.2
Cc1cc(C2CCCCC2)n(O)c(=O)c1,95.2,69.7,13.4,< 0,58.2,9.8,77.8,36.1,< 0,< 0,< 0,14.2
c1cnc(NCc2ccc(CNc3ncccn3)cc2)nc1,85.1,77.7,-9.29,9.96,14.8,13.7,35.1,< 0,< 0,3.69,< 0,25.6
CN(C)[C@@H]1C(=O)C(C(N)=O)=C(O)[C@@]2(O)C(=O)C3=C(O)c4c(O)c(NC(=O)CN5CCCC5)cc(F)c4C[C@H]3C[C@@H]12,99.3,125,21,13.1,< 0,72.1,88,< 0,< 0,< 0,< 0,-4.53
Nc1nc2c(Cc3cccnc3)c[nH]c2c(=O)[nH]1,97.2,113,-4.71,26.1,24.3,2.83,19.8,< 0,< 0,< 0,< 0,
CC(C)C(=O)N[C@H]1[C@H]([C@H](O)[C@H](O)CO)OC(C(=O)O)=C[C@@H]1N=[N+]=[N-],91.9,113,5.84,< 0,14.9,9.36,29.6,1.53,< 0,< 0,< 0,10.3
COc1c(NC(=O)[C@H]2CC[C@@H](COc3ccc([N+](=O)[O-])cc3)CC2)c(F)cc2c(=O)c(C(=O)O)cn(C3CC3)c12,104,102,-1.96,< 0,23,8.56,70,0.404,< 0,< 0,9,46.8
Cc1nc2ccc(Cl)cc2c(-c2ccccc2)c1CC(=O)O,121,61.2,6.38,< 0,< 0,37.6,40.5,< 0,< 0,7.85,13.3,24.5
Nc1nc(-c2ccccc2)nc2c1ncn2[C@@H]1O[C@H](COS(=O)(=O)NC(=O)c2ccccc2O)[C@@H](O)[C@H]1O,102,129,3.69,16.3,11,19.4,71.1,< 0,< 0,< 0,< 0,
